Laboratory results from PubChem BioAssay (Tox21).
Results filed as inconclusive are left out. Entries that show only a call come without a potency. Unmarked numbers belong to inactive results. Active and inactive are the calls of the source. Unless noted, calls come from the whole dose curve; as a rule, active = well fitted curve in the direction sought with a large enough effect in the repeat runs; inconclusive = weak or mixed curves; inactive = no such curve, though single readings can be large; an effect the other way counts as inactive or inconclusive.

How the values were obtained:
[1] = qHTS RealTime-Glo MT Cell Viability Assay in HEK293 cells - 24 hour (AID 1224886); note: top concentration of the series differs between compounds; nearly all actives have a fitted effect of over 50% in size
In short: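 HEK293 cells seeded with NanoLuc/prosubstrate reagent, rested 5 h at 37 C, then dosed and kept at 37 C up to 40 h. Nonlytic real-time luminescence from viable cells read at 0, 8, 16, 24, 32 and 40 h.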

[2] = qHTS RealTime-Glo MT Cell Viability Assay in HEK293 cells - 8 hour (AID 1224887); note: top concentration of the series differs between compounds; nearly all actives have a fitted effect of over 50% in size
In short: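 Measured as luminescence from the same continuously cultured HEK293 wells at successive time points (0, 8, 16, 24, 32, 40 h) after compound addition. Reagent present from seeding; dosing at 5 h; incubation 37 C.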

[3] = A CellTox Green Cytotoxicity Assay to monitor cytotoxicity in HEK293 cells - 16 hour (AID 1224888); note: nearly all actives have a fitted effect of over 35% in size; note: potency is the fitted concentration of half-maximal effect
In short: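 Homogeneous no-lysis format: HEK293 cell suspension mixed with CellTox Green reagent, seeded, incubated 5 h at 37 C/5% CO2, then dosed by pintool with compound in DMSO.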

[4] = qHTS RealTime-Glo MT Cell Viability Assay in HepG2 cells - 0 hour (AID 1224889); note: nearly all actives have a fitted effect of over 50% in size
In short: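 HepG2 cells (600/well) were dispensed with RealTime-Glo reagents, incubated 5 h at 37 °C, then treated with compounds in DMSO for up to 40 h. Nonlytic NanoLuc luminescence reflecting viable cells was read at each stated time point.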

[5] = A CellTox Green Cytotoxicity Assay to monitor cytotoxicity in HepG2 cells - 8 hour (AID 1224890); note: nearly all actives have a fitted effect of over 45% in size
In short: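 Fluorescent DNA-binding dye, 600 HepG2 cells/well, 5 h preincubation then compound in DMSO; same plates read at 0–40 h, 37 C.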

[6] = qHTS assay to identify small molecule antagonists of the estrogen receptor alpha (ER-alpha) signaling pathway using the BG1 cell line in the presence of 0.1 nM 17-beta-estradiol - cell viability counter screen (AID 1259241); note: nearly all actives have a fitted effect of over 40% in size
In short: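 Cytotoxicity counter-screen: live-cell protease activity measured by fluorescence (30 min reagent step) in the same wells. Cells were VM7Luc4E2 with endogenous ER-alpha and ERE-driven luciferase, treated 22 hr at 37C alongside 0.1 nM 17beta-estradiol final.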

[7] = qHTS assay to identify small molecule antagonists of the androgen receptor (AR) signaling pathway using the MDA cell line in the presence of 0.5 nM R1881 - cell viability counter screen (AID 1259242); note: nearly all actives have a fitted effect of over 45% in size
In short: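 Human breast carcinoma MDA-kb2 cells, cultured without CO2, receive compounds alongside 0.5 nM (final) R1881 agonist. After 16 hr at 37C, viability is taken as live-cell protease signal.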

[8] = biological target: Estrogen receptor (Homo sapiens) (UniProt P03372); experiment: qHTS assay to identify small molecule antagonists of the estrogen receptor alpha (ER-alpha) signaling pathway using the BG1 cell line in the presence of 0.1 nM 17-beta-estradiol (AID 1259244); note: nearly all actives have a fitted effect of over 50% in size
Sequence of Estrogen receptor (Homo sapiens) (P03372 whole entry, looked up): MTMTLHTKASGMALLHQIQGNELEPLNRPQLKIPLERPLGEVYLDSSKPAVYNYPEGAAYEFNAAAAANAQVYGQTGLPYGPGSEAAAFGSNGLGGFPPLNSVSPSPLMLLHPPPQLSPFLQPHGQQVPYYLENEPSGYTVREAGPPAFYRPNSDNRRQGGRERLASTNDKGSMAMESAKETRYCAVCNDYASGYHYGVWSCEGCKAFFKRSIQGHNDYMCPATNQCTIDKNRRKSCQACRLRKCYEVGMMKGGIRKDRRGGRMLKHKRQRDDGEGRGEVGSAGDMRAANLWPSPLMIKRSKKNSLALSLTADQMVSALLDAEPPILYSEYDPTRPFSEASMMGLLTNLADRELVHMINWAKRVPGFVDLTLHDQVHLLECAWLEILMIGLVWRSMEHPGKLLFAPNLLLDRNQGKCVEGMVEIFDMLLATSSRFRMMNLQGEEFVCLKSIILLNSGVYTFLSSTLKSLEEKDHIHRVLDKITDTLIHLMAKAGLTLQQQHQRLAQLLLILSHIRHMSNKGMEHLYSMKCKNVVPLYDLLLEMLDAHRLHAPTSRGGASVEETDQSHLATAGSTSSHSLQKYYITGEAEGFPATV
In short: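 Seeding of stripped-serum-adapted VM7Luc4E2 cells, 24 h attachment, compound transfer, then 0.1 nM final 17beta-estradiol; after 22 h incubation, ONE-Glo reagent and luminescence reading.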

[9] = biological target: Androgen receptor (Homo sapiens) (UniProt P10275); experiment: qHTS assay to identify small molecule antagonists of the androgen receptor (AR) signaling pathway using the MDA cell line in the presence of 0.5 nM R1881 (AID 1259243); note: nearly all actives have a fitted effect of over 50% in size
Sequence of Androgen receptor (Homo sapiens) (P10275 whole entry, looked up): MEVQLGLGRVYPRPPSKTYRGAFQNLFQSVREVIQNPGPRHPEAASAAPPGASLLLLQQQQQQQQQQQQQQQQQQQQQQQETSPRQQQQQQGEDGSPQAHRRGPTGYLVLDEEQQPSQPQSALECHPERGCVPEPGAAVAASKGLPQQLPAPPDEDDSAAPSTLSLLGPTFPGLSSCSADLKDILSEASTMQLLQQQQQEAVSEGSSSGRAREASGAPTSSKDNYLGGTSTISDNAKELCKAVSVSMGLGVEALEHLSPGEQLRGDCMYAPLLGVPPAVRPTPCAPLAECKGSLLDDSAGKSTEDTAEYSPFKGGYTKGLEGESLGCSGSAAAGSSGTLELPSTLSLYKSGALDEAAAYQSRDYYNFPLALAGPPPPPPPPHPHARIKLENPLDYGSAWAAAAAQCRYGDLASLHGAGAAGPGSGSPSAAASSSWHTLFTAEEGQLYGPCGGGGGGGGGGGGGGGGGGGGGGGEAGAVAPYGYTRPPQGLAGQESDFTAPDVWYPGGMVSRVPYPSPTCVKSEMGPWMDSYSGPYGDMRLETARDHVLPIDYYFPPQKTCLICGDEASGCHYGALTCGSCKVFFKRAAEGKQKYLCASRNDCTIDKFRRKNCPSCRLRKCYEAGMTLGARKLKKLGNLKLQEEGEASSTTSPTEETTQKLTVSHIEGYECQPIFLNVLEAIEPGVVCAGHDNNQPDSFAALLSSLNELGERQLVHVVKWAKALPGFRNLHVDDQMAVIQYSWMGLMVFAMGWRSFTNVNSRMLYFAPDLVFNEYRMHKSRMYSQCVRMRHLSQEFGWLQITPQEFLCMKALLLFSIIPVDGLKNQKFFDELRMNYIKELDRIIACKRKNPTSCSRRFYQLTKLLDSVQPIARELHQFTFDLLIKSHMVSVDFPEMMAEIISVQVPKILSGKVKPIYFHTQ
In short: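 Cells: MDA-kb2 (MMTV-luc). Stimulus: 0.5 nM R1881. Time: 16 hr, 37C, no CO2. Detection: ONE-Glo luminescence after 30 min at RT.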

[10] = qHTS assay to identify small molecule phospholipidosis (PLD) inducers (AID 1259344; active = well fitted curve in the direction sought with a large enough effect; an effect the other way counts as inactive or inconclusive)
In short: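 Image-based: LipidTOX Red pit count/intensity per well and per cell; HepG2, 24 h compound at 37 C, PFA fixation, Hoechst counterstain.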

COC(=O)CCCCC(=O)O
Potency [1]: inactive | Potency [2]: inactive | Potency [3]: inactive | Potency [4]: inactive | Potency [5]: inactive | outcome [6]: inactive | outcome [7]: inactive | outcome [8]: inactive

COC(=O)CCCCC(CCSS/C(CCO)=C(\C)N(C=O)Cc1cnc(C)nc1N)SC(C)=O (stereo unspecified)
Potency [1]: inactive | Potency [2]: inactive | Potency [3]: inactive | Potency [4]: inactive | Potency [5]: inactive | outcome [6]: inactive | outcome [7]: inactive | Potency [9]: inactive | outcome [8]: inactive

CC(C)CO
Potency [1]: inactive | Potency [2]: inactive | Potency [3]: inactive | Potency [4]: inactive | Potency [5]: inactive | outcome [6]: inactive | outcome [7]: inactive | outcome [8]: inactive

COC(=O)c1cccc(Cl)c1
Potency [1]: inactive | Potency [2]: inactive | Potency [3]: inactive | Potency [4]: inactive | Potency [5]: inactive | outcome [6]: inactive | outcome [7]: inactive | outcome [8]: inactive

CC(C)C1OCCN1CCOC(=O)NCCCCCCNC(=O)OCCN1CCOC1C(C)C (stereo unspecified)
Potency [1]: inactive | Potency [2]: inactive | Potency [3]: inactive | Potency [4]: inactive | Potency [5]: inactive | outcome [6]: inactive | outcome [7]: inactive | Potency [9]: inactive | outcome [8]: inactive

CCCC(=O)OC/C=C(\C)CCC=C(C)C
Potency [1]: inactive | Potency [2]: inactive | Potency [3]: 54.9 µM (active) | Potency [4]: inactive | Potency [5]: inactive | outcome [6]: inactive | outcome [7]: inactive | outcome [8]: inactive

NCC1(Cc2noc(=O)[nH]2)CCCCC1
Potency [1]: inactive | Potency [2]: inactive | Potency [3]: inactive | Potency [4]: inactive | Potency [5]: inactive | outcome [6]: inactive | outcome [7]: inactive | outcome [8]: inactive

C=CC/C=C/C
Potency [1]: inactive | Potency [2]: inactive | Potency [3]: inactive | Potency [4]: inactive | Potency [5]: inactive | outcome [6]: inactive | outcome [7]: inactive | outcome [8]: inactive

Cc1cc(C)c(C(=O)O)c(C)c1
Potency [1]: inactive | Potency [2]: inactive | Potency [3]: inactive | Potency [4]: inactive | Potency [5]: inactive | outcome [6]: inactive | outcome [7]: inactive | outcome [8]: inactive

O=C1c2ccccc2C(=O)c2cc(Cl)ccc21
activity change, negative = cytotoxicity [1]: 2.92% [at 6.97 µM] | activity change, negative = cytotoxicity [2]: 6.4% [at 6.97 µM] | activity change [3]: -0.237% [at 6.97 µM, hits give high values] | activity change, negative = cytotoxicity [4]: 1.38% [at 6.97 µM] | cytotoxicity increase [5]: -0.731% [at 6.97 µM] | activity change, negative = cytotoxicity [6]: 1.79% [at 8.39 µM] | viability change, negative = cytotoxic [7]: 2.58% [at 8.39 µM] | activity change, negative = inhibition [8]: 6.71% [at 8.39 µM]

N[C@@H](CSCCCO)C(=O)O
activity change, negative = cytotoxicity [1]: 2.46% [at 15.8 µM] | activity change, negative = cytotoxicity [2]: -0.319% [at 15.8 µM] | activity change [3]: 3.31% [at 15.8 µM, hits give high values] | activity change, negative = cytotoxicity [4]: -0.41% [at 15.8 µM] | cytotoxicity increase [5]: -14.5% [at 15.8 µM] | activity change, negative = cytotoxicity [6]: -2.4% [at 19 µM] | viability change, negative = cytotoxic [7]: 2.53% [at 19 µM] | activity, negative = inhibition [9]: -8.92% [at 19 µM] | activity change, negative = inhibition [8]: -4.57% [at 19 µM] | outcome [10]: inactive

C#CCN[C@@H]1CCc2ccccc21
Potency [1]: inactive | Potency [2]: inactive | Potency [3]: inactive | Potency [4]: inactive | Potency [5]: inactive | outcome [6]: inactive | outcome [7]: inactive | Potency [9]: inactive | outcome [8]: inactive | outcome [10]: inactive

CCCCCCCCCOC(=O)c1ccccc1C(=O)OCCCCCCCCC
Potency [1]: inactive | Potency [2]: inactive | Potency [3]: inactive | Potency [4]: inactive | Potency [5]: inactive | outcome [6]: inactive | outcome [7]: inactive | Potency [9]: inactive | outcome [8]: inactive

COCCc1ccccn1
Potency [1]: inactive | Potency [2]: inactive | Potency [3]: inactive | Potency [4]: inactive | Potency [5]: inactive | outcome [6]: inactive | outcome [7]: inactive | Potency [9]: inactive | outcome [8]: inactive

CCC(C)OC(C)CC (stereo unspecified)
Potency [1]: inactive | Potency [2]: inactive | Potency [3]: inactive | Potency [4]: inactive | Potency [5]: inactive | outcome [6]: inactive | outcome [7]: inactive | outcome [8]: inactive

c1ccc(-c2nn[nH]n2)cc1
Potency [1]: inactive | Potency [2]: inactive | Potency [3]: inactive | Potency [4]: inactive | Potency [5]: inactive | outcome [6]: inactive | outcome [7]: inactive | outcome [8]: inactive

CCCCCC(C)O (stereo unspecified)
Potency [1]: inactive | Potency [2]: inactive | Potency [3]: inactive | Potency [4]: inactive | Potency [5]: inactive | outcome [6]: inactive | outcome [7]: inactive | outcome [8]: inactive

CCCCOC(=O)C(C)O (stereo unspecified)
Potency [1]: inactive | Potency [2]: inactive | Potency [3]: inactive | Potency [4]: inactive | Potency [5]: inactive | outcome [6]: inactive | outcome [7]: inactive | outcome [8]: inactive

CCN(CC)CCN
Potency [1]: inactive | Potency [2]: inactive | Potency [3]: inactive | Potency [4]: inactive | Potency [5]: inactive | outcome [6]: inactive | outcome [7]: inactive | outcome [8]: inactive

Fc1ccccc1
Potency [1]: inactive | Potency [2]: inactive | Potency [3]: inactive | Potency [4]: inactive | Potency [5]: inactive | outcome [6]: inactive | outcome [7]: inactive | outcome [8]: inactive

CN(C)C(C)(C)CO
Potency [1]: inactive | Potency [2]: inactive | Potency [3]: inactive | Potency [4]: inactive | Potency [5]: inactive | outcome [6]: inactive | outcome [7]: inactive | outcome [8]: inactive

CC/C(C)=N\O[Si](C)(O/N=C(\C)CC)O/N=C(\C)CC
Potency [1]: inactive | Potency [2]: inactive | Potency [3]: inactive | Potency [4]: inactive | Potency [5]: inactive | outcome [6]: inactive | outcome [7]: inactive | outcome [8]: inactive

CCOc1cccc(N)c1
Potency [1]: inactive | Potency [2]: inactive | Potency [3]: inactive | Potency [4]: inactive | Potency [5]: inactive | outcome [6]: inactive | outcome [7]: inactive | outcome [8]: inactive

CC1(C)Cc2cccc(N)c2O1
Potency [1]: inactive | Potency [2]: inactive | Potency [3]: inactive | Potency [4]: inactive | Potency [5]: inactive | outcome [6]: inactive | outcome [7]: inactive | outcome [8]: inactive

O=C1CCC(=O)N1Cl
Potency [1]: inactive | Potency [2]: inactive | Potency [3]: inactive | Potency [4]: inactive | Potency [5]: inactive | outcome [6]: inactive | outcome [7]: inactive | outcome [8]: inactive

CCOC(=O)CC1(C)OCC(C)O1 (stereo unspecified)
Potency [1]: inactive | Potency [2]: inactive | Potency [3]: inactive | Potency [4]: inactive | Potency [5]: inactive | outcome [6]: inactive | outcome [7]: inactive | outcome [8]: inactive

c1ccc2cnccc2c1
Potency [1]: inactive | Potency [2]: inactive | Potency [3]: inactive | Potency [4]: inactive | Potency [5]: inactive | outcome [6]: inactive | outcome [7]: inactive | outcome [8]: inactive

CN(C)CCN(C)CCO
Potency [1]: inactive | Potency [2]: inactive | Potency [3]: inactive | Potency [4]: inactive | Potency [5]: inactive | outcome [6]: inactive | outcome [7]: inactive | outcome [8]: inactive

CCCCCCCCCCCCCCCCCCOCCO
activity change, negative = cytotoxicity [1]: -7.08% [at 15.8 µM] | activity change, negative = cytotoxicity [2]: 1.44% [at 15.8 µM] | activity change [3]: 5.03% [at 15.8 µM, hits give high values] | activity change, negative = cytotoxicity [4]: 2.77% [at 15.8 µM] | cytotoxicity increase [5]: -4.91% [at 15.8 µM] | activity change, negative = cytotoxicity [6]: 4.04% [at 19 µM] | viability change, negative = cytotoxic [7]: -0.694% [at 19 µM] | activity change, negative = inhibition [8]: -1.58% [at 19 µM]

CSc1cnccn1
Potency [1]: inactive | Potency [2]: inactive | Potency [3]: inactive | Potency [4]: inactive | Potency [5]: inactive | outcome [6]: inactive | outcome [7]: inactive | outcome [8]: inactive

C=CC(=O)OCC1CCCO1 (stereo unspecified)
Potency [1]: inactive | Potency [2]: inactive | Potency [3]: inactive | Potency [4]: inactive | Potency [5]: inactive | outcome [6]: inactive | outcome [7]: inactive | outcome [8]: inactive
